# ROMK mod: human ROMK K+ channel modulation, primary screen; P48048; Tet-inducible ROMK, thallium flux fluorescence; actives lie on both sides; B-score at 10 µM; hit rate 2% among 130,000; AID 1918;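 active means signal ratio slope over the read window, or its plate-corrected B-score, at least 3 SD from the plate mean, either direction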;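 further: B-score of the F/F0 ratio slope over 7 to 12 s after thallium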
# Target sequence (P48048 whole entry, looked up): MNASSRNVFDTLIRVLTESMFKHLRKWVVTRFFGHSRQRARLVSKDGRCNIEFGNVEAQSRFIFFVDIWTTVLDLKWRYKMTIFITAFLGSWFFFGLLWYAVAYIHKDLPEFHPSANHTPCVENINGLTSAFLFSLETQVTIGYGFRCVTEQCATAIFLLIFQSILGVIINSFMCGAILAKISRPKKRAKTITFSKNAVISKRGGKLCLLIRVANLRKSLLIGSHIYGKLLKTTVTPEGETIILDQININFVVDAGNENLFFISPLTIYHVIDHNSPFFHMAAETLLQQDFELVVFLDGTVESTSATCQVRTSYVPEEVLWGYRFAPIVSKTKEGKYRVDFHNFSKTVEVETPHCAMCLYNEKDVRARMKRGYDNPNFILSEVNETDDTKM
# m-calpain inh: inhibitors of pig calpain II. hit rate 0.37% among 220,000. purified calpain II, fluorogenic peptide substrate, 30 min. inhibition, % at 16 µM;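 active means inhibition above about 50%, limit read from the data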
# HMGR II inh: E. faecalis class II HMG-CoA reductase inhibition | purified E. faecalis HMGR, NADPH absorbance 340 nm kinetic | inhibition, % at 10 µM | hit rate 0.41% among 190,000 | AID 1066;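 active means inhibition above a set limit, the median over all tested compounds plus 3 SD, cut at about 9.5% in these data; inconclusive means no clear call, values can overlap the other calls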;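 further: enzyme runs in reverse so mevalonate oxidation gives rising NADPH absorbance; 0% = complete reaction with DMSO and 100% = background rate lacking mevalonate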
# HSV augment: HSV replication enhancement; AID 1956; hit rate 0.005% among 220,000; HSV replication augmentation in cells, fold increase; maximum fold increase; in the data active means maximum fold increase above about 1.5; inconclusive means no clear call, values can overlap the other calls; tested in PC3 cells
# Arbovirus anti: blocks arbovirus infection; AID 1251; arbovirus infection cell-based antiviral screen; hit rate 0.37% among 200,000; inhibition, % at 10 µM; in the data active means inhibition above about 30%
# An asterisk follows results filed as active; i = inactive; ? = inconclusive; · = not tested or not shown. The list is not random: actives were taken first. Their share in the collection is about 2.1%.
SMILES,ROMK mod,m-calpain inh,HMGR II inh,HSV augment,Arbovirus anti
CCN(CC)c1ccc(C=C(c2nnnn2-c2ccccc2)c2nnnn2-c2ccccc2)cc1,-0.43,11,-3,3.1*,4
CCCCSc1nnc2c(n1)OC(C(=O)c1ccccc1)Nc1ccccc1-2 (configuration not stated),-0.0092,65*,-6,·,-2
O=C(NCc1ccccc1Cl)c1cc([N+](=O)[O-])ccc1Cl,-0.2,-14,19*,i,0
COc1ccc2cc(C3CC(c4ccco4)=NN3S(=O)(=O)c3ccccc3)c(Cl)nc2c1 (configuration not stated),-0.87,-72,-4,i,-5
CCC1=NN2C(=N)/C(=C\c3cccn3-c3ccc(C)cc3C)C(=O)N=C2S1,1.8,-33,-7,i,39*
COc1ccc(CN(C(=O)c2cc3ccccc3oc2=O)C2CCCCC2)cc1OC,·,16,-6,i,103*
O=c1cc(-c2cccs2)oc2ccc(Cl)cc12,·,-61,0,i,7
COc1ccc(/C=C/C(=O)NC(=S)NNC(=O)c2ccco2)cc1,0.8,-44,9.8*,?,-16
Cc1c(Cl)c(-c2n[nH]c(=S)n2-c2ccc(F)cc2)nn1C,·,-8,11*,i,8
Cc1ccc2nc(N3C(=O)C(O)=C(C(=O)c4ccc(C)o4)C3c3cccc(O)c3)sc2c1 (configuration not stated),-0.53,-82,-4,i,76*
Cc1cc(=O)c2cccc(Br)c2[nH]1,·,-11,12*,i,1
CC(C)C[C@H](NC(=O)c1ccc(OC2CCN(C(=O)C3CC3)CC2)cc1)C(N)=O,0.62,-28,-5,i,13
C=CCOc1c(Br)cc(/C=N/Nc2ccc(C(=O)O)cc2)cc1OCC,2.4,13,1,i,31*
Cc1cccc(Oc2ccc(Cl)cc2N)c1,-0.27,50*,-4,i,11
COc1cc(/C=N/NC(=O)c2ccc(Cl)c(S(N)(=O)=O)c2)ccc1OCC(N)=O,·,-21,·,i,·
Cc1ccc(C(=O)N(Cc2ccccc2)C(C)(C)C)cc1C,-0.28,50*,0,i,-3
CC(=O)N1N=C(N)SC12CCCC2,-0.66,-9,11*,i,-3
CC1=C(C(=O)OCc2ccc(C)cc2)C(c2ccc(O)c([N+](=O)[O-])c2)NC(=O)N1 (configuration not stated),-0.023,7,3,i,27
N#C/C(=C\c1ccccc1)C(=O)NC(=O)Oc1ccccc1,0.002,15,-11,i,12
N#C/C(=C\c1ccc(OC(F)F)cc1)C(=O)N1CCCCC1,·,-16,·,i,·
CN1CCN(C(=O)C23CC4CC(C2)CC(c2ccccc2)(C4)C3)CC1,-0.43,-5,2,i,-17
CC(CCCC(C)(C)O)NC(=O)c1ccc(OC2CCN(C(=O)C3CC3)CC2)cc1 (configuration not stated),0.61,17,10*,i,4
CC(C(=O)Nc1ccccc1Oc1ccccc1)c1ccccc1 (configuration not stated),-0.073,52*,2,i,-12
COc1ccccc1-n1c(C)cc(/C=C2/C(=N)N3C(=NC2=O)SN=C3S(C)(=O)=O)c1C,0.95,-23,-1,i,35*
Fc1cccc(Cn2cc(C(=S)N3CCCCC3)c3ccccc32)c1,·,66*,-4,i,-4
SMILES,ROMK mod,m-calpain inh,HMGR II inh,HSV augment,Arbovirus anti
COc1cc(C=C2C(=O)OC(c3ccccc3)OC2=O)cc(Br)c1O (configuration not stated),-1.2,36,-6,i,3
COc1ccccc1-c1nnc(NC(=O)c2ccc(S(=O)(=O)N(C)Cc3ccccc3)cc2)o1,-3.4*,-67,-1,i,-5
O=C(N/N=C/C1C(c2ccccc2)C1(Cl)Cl)c1cccc(Cl)c1 (configuration not stated),·,8,-4,i,1
CC(C)NC(=S)N/N=C/c1cc(Br)ccc1O,-0.94,-190,-6,i,-1
CCCCCCCc1c(O)nc(SCCN2CCOCC2)[nH]c1=O,0.22,-7,-2,i,8
O=C(NC(=S)N1CCCCCC1)c1ccccc1Cl,0.31,-23,-3,i,2
CCCCC(=O)Nc1cccc(NC(=O)c2cccnc2Cl)c1,0.39,-5,·,i,·
O=C(CC1SC(=NCCc2ccccc2)N(/N=C/c2cccs2)C1=O)Nc1ccc(Cl)cc1 (configuration not stated),·,-14,-3,i,-13

# Source: PubChem BioAssay (several laboratories)
